# Source: PubChem (SRMLSC)
# Autofluor 339: intrinsic fluorescence of library compounds, ex339/em460 – biochemical, MLSMR library, data from DPM-DC assay, artefact control, profiling panel; compound autofluorescence, ex339/em460 nm, NADH buffer; stronger effect = higher value; 1 = no-compound wells, NADH background; fluorescence fold increase at 10 µM; 65,000 compounds, 5.5% hits;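 active = at 10 µM, mean starting fluorescence two-fold or more over control wells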;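 also: signal is the first read of a kinetic run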
# PMK inhibit: blocks S. pneumoniae phosphomevalonate kinase | purified PMK, PK/LDH-coupled NADH absorbance 340 nm | inhibition, % at 10 µM | 65,000 compounds, 0.49% hits | AID 539;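 active = top-ranked compounds by inhibition in the single 10 µM screen, taking a fixed number of the strongest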;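 also: 0% = full reaction with DMSO carrier and 100% = background rate without enzyme reaction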
# Abs 340nm: absorbance at 340 nm; compound absorbance at 340 nm, fold over control; fold change at 10 µM; 65,000 tested, under 10 active; AID 708;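 active = at 10 µM dose, initial 340 nm absorbance at least 2 fold that of control wells; inactive = change under 2 fold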;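 also: initial absorbance extrapolated from kinetic A340 decline of NADH oxidation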
# DPM-DC inhibit: S. pneumoniae DPM-DC inhibition; calls only at 10 µM; AID 556; purified DPM-DC, PK/LDH coupled NADH fluorescence; 65,000 compounds, 0.49% hits;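 active = the 320 compounds with the highest percent inhibition in the single-dose primary screen, excluding strongly autofluorescent ones, cut at about 32% in these data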;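 also: kinetic rate of NADH fluorescence loss reporting ADP formed by the decarboxylase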
# MK inhibit: blocks S. pneumoniae mevalonate kinase; inhibition, % at 10 µM; purified MK, PK/LDH-coupled NADH absorbance 340 nm; 65,000 compounds, 0.48% hits; AID 555;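 active = ranked among the strongest by inhibition in the single 10 µM screen, a fixed top-ranked set picked for dose follow-up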
# NADH enzymes: blocks coupling enzymes of NAD/NADH assays. IC50, µM (titrated, usually from 10 µM), for the others: at the top dose inhibition. 65,000 compounds, 0.02% hits. coupled PK/LDH NADH assays, four targets;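 active = single-dose screening hits from any of four coupled enzyme assays that gave an IC50 when retested across doses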;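 also: the DPM-DC format reads NADH fluorescence rather than 340 nm absorbance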
# * marks the source's active call; other numbers are inactive results; i = inactive; · = no result given; + = active, no number. This is a sample that favours compounds with a hit; in the whole collection about 6.8% have one here.
SMILES,Autofluor 339,PMK inhibit,Abs 340nm,DPM-DC inhibit,MK inhibit,NADH enzymes
Cn1c2ccccc2c2c(C(=O)NCc3ccco3)cn(C3CCCCC3)c(=O)c21,2.11*,15.0,1.05,·,7.0,11.0%
CC1CCc2nn(CC(=O)NC3CCCC(C)C3C)cc2C1 (configuration not stated),1.08,5.0,1.05,i,6.0,4.0%
COc1ccc(C2=CC(c3ccc(C)cc3)n3nnnc3N2)cc1 (configuration not stated),1.34,10.0,1.05,i,0.0,3.0%
CC1(C)Cc2c(c(N3CCOCC3)nc3sc(C(=O)N4CCCCC4)c(N)c23)CO1,2.13*,3.0,1.07,·,4.0,4.0%
CC(C)C(=O)Nc1cc2c(cc1C(=O)c1ccccc1)OCCO2,1.14,3.0,0.99,i,8.0,4.0%
COc1ccc(-c2nsc3c(N4CCN(C(=O)c5ccco5)CC4)ncnc23)cc1,2.79*,11.0,1.08,+,9.0,18.0%
CCOc1ccc(C2C=C(c3ccc(F)cc3)Nc3ncnn32)cc1 (configuration not stated),2.48*,0.0,1.02,·,0.0,2.0%
CN(C)c1oc(-c2ccccc2F)nc1C#N,2.43*,2.0,1.06,·,4.0,2.0%
COc1ccc(-c2cc(C(F)F)n3ncc(C(=O)N4CCN(C(=O)c5ccco5)CC4)c3n2)cc1,2.06*,17.0,1.1,·,11.0,14.0%
Cc1cc2nc3c(c(=O)n2[nH]1)CCCC3,1.22,7.0,1.03,i,6.0,6.0%
CC(C)(CN=C1NS(=O)(=O)c2ccccc21)CNC(=O)CN1C(=O)c2ccccc2C1=O,1.1,15.0,1,i,14.0,10.0%
CCn1c(SC(=O)NC2CCCCC2)nnc1-c1cccs1,1.93,25.0*,1.03,·,11.0,18.0%
COc1cccc(C2=CC(c3ccccc3)n3ncnc3N2)c1 (configuration not stated),1.59,10.0,1.06,i,1.0,6.0%
CN1CCc2c(sc3nc(SCC(=O)N4CCOCC4)nc(N)c23)C1,2.22*,0.0,1.17,·,5.0,3.0%
Cc1nnc(NC(=O)CCC(=O)N2CCN(CCc3ccccc3)CC2)s1,1.14,5.0,1.04,i,3.0,3.0%
O=C(O)CCSc1nc2ccccc2s1,1.13,4.0,1.06,i,0.0,1.0%
COC(=O)NCc1ccc(S(=O)(=O)N2CCOCC2)cc1,1.06,0.0,1.03,i,7.0,2.0%
CN1CCN(C(=O)c2cc3c(s2)-c2ccccc2S(=O)(=O)C3)CC1,1.1,9.0,1.16,i,1.0,3.0%
CC(C)CCOC(=O)C1[C@H]2C(=O)N(Cc3cccs3)C[C@]23C=C[C@H]1O3 (some centres not stated),1.09,10.0,1.01,i,4.0,5.0%
CCOC(=O)Cc1c(C)nc2cc(-c3ccc(C)cc3)[nH]n2c1=O,1.88,4.0,1.07,i,1.0,5.0%
O=C(c1ccc(N2CCCCS2(=O)=O)cc1)N1CCN(c2ccc(N3CCOCC3)nn2)CC1,2.14*,20.0,1.02,·,10.0,15.0%
Cc1c(C#N)sc2nc(-c3ccccc3)nc(N3CCCC3)c12,2.45*,0.0,1.06,·,3.0,2.0%
CC(=O)c1cccc(NC(=O)c2cc(C(C)C)on2)c1,1.1,0.0,1.09,i,4.0,1.0%
NC(=O)C1CCN(c2nc(-c3ccccc3)nc3ccccc23)CC1,1.02,6.0,1.03,i,6.0,1.0%
CCOc1ccccc1CNc1ccc(N2CCOCC2)c(C(=O)O)c1,2.17*,0.0,1.04,i,3.0,5.0%
COC(=O)C1=C(C)OC(N)=C(C#N)C1c1cc(OC)c(OCC(N)=O)cc1Cl (configuration not stated),1.31,37.0*,1.03,+,48.0*,41.0%
N#C/C(=C\C1CC=CCC1)c1nc2ccccc2[nH]1 (configuration not stated),1.41,1.0,0.99,+,1.0,20.0%
CCOc1cc(C2C(C(=O)c3ccccc3)=C(C(=O)OC)Nc3nnnn32)ccc1O (configuration not stated),1.05,17.0,1,i,3.0,3.0%
